In the supplement of paper PMC12669032:

Legend:
Assay in all cases: growth AUC relative to DMSO control (median of replicates) (fraction); higher = more growth (less inhibition), active = hit call of the paper
Settings in all cases: 20 µM; 24 h;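 active = AUC reduced over 20% with Padj below 0.05 in at least 2 of 3 replicates; inactive = otherwise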
Akkermansia muciniphila = tested on: Akkermansia muciniphila
Procedure, shortened: (§1)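 Gut bacteria were grown singly in mGAM at 37 °C without oxygen, from OD600 0.05, alongside 20 µM compound in 1% DMSO, and OD600 was read each hour for 24 h. Area under the growth curve was normalised to the median of solvent-only wells per plate, or to row and column medians on the industrial chemical plate. The minimum OD was set to 0 beforehand, and the reported value is the median of three biological replicates grown on separate days.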

Bacteroides caccae = tested on: Bacteroides caccae
Procedure, shortened: as §1

Bacteroides clarus = tested on: Bacteroides clarus
Procedure, shortened: as §1

Bacteroides dorei = tested on: Bacteroides dorei
Procedure, shortened: as §1

Bacteroides stercoris = tested on: Bacteroides stercoris
Procedure, shortened: as §1

[1] = tested on: Bacteroides thetaiotaomicron
Procedure, shortened: as §1

Bacteroides uniformis = tested on: Bacteroides uniformis
Procedure, shortened: as §1

[2] = tested on: Bifidobacterium longum subsp. longum
Procedure, shortened: as §1

Clostridium difficile = tested on: Clostridium difficile
Procedure, shortened: as §1

Collinsella aerofaciens = tested on: Collinsella aerofaciens
Procedure, shortened: as §1

Coprococcus comes = tested on: Coprococcus comes
Procedure, shortened: as §1

Escherichia coli ED1a = tested on: Escherichia coli ED1a
Procedure, shortened: as §1

Escherichia coli IAI1 = tested on: Escherichia coli IAI1
Procedure, shortened: as §1

Eubacterium rectale = tested on: Eubacterium rectale
Procedure, shortened: as §1

[3] = tested on: Fusobacterium nucleatum subsp. animalis
Procedure, shortened: as §1

Lactobacillus gasseri = tested on: Lactobacillus gasseri
Procedure, shortened: as §1

Lactobacillus paracasei = tested on: Lactobacillus paracasei
Procedure, shortened: as §1

Odoribacter splanchnicus = tested on: Odoribacter splanchnicus
Procedure, shortened: as §1

[4] = tested on: Parabacteroides distasonis
Procedure, shortened: as §1

Parabacteroides merdae = tested on: Parabacteroides merdae
Procedure, shortened: as §1

Measured: growth AUC

CCCCCCCCSCCO
inactive: Akkermansia muciniphila 1.06 | Bacteroides caccae 0.954 | Bacteroides clarus 0.967 | Bacteroides dorei 1.02 | Bacteroides stercoris 0.918 | [1] 0.975 | Bacteroides uniformis 1 | [2] 1.04 | Clostridium difficile 0.983 | Collinsella aerofaciens 0.949 | Coprococcus comes 0.974 | Escherichia coli ED1a 0.955 | Escherichia coli IAI1 0.936 | Eubacterium rectale 1.04 | [3] 0.902 | Lactobacillus gasseri 0.94 | Lactobacillus paracasei 0.93 | Odoribacter splanchnicus 1.03 | [4] 0.915 | Parabacteroides merdae 0.966

O=C(O)CCCc1c[nH]c2ccccc12
inactive: Akkermansia muciniphila 1.13 | Bacteroides caccae 1.01 | Bacteroides clarus 1.01 | Bacteroides dorei 0.776 | Bacteroides stercoris 0.994 | [1] 0.971 | Bacteroides uniformis 0.979 | [2] 1.01 | Clostridium difficile 1.01 | Collinsella aerofaciens 0.954 | Coprococcus comes 1.01 | Escherichia coli ED1a 0.955 | Escherichia coli IAI1 0.962 | Eubacterium rectale 1.07 | [3] 0.971 | Lactobacillus gasseri 0.832 | Lactobacillus paracasei 0.884 | Odoribacter splanchnicus 0.989 | [4] 0.922 | Parabacteroides merdae 0.984

CCOC(=O)Nc1cccc(OC(=O)Nc2cccc(C)c2)c1
inactive: Akkermansia muciniphila 1.05 | Bacteroides caccae 0.951 | Bacteroides clarus 0.948 | Bacteroides dorei 0.882 | Bacteroides stercoris 0.932 | [1] 0.979 | Bacteroides uniformis 1.02 | [2] 1.02 | Clostridium difficile 0.966 | Collinsella aerofaciens 0.901 | Coprococcus comes 0.963 | Escherichia coli ED1a 0.94 | Escherichia coli IAI1 0.953 | Eubacterium rectale 1.01 | [3] 0.974 | Lactobacillus gasseri 0.896 | Lactobacillus paracasei 1.01 | Odoribacter splanchnicus 1.08 | [4] 0.913 | Parabacteroides merdae 0.932

CCCCCCCCOC(=O)COc1cc(Cl)c(Cl)cc1Cl
inactive: Akkermansia muciniphila 1.05 | Bacteroides caccae 0.98 | Bacteroides clarus 1 | Bacteroides dorei 0.968 | Bacteroides stercoris 1.11 | [1] 1.01 | Bacteroides uniformis 0.982 | [2] 0.97 | Clostridium difficile 1.02 | Collinsella aerofaciens 0.94 | Coprococcus comes 0.946 | Escherichia coli ED1a 1.02 | Escherichia coli IAI1 1.01 | Eubacterium rectale 0.995 | [3] 1.02 | Lactobacillus gasseri 0.977 | Lactobacillus paracasei 1.11 | Odoribacter splanchnicus 1.08 | [4] 1.03 | Parabacteroides merdae 1.01

CS(=O)(=O)c1ccc(C(=O)C2C(=O)C(O)CC(O)C2=O)c(Cl)c1COCC(F)(F)F (stereo not given)
inactive: Akkermansia muciniphila 0.99 | Bacteroides caccae 0.986 | Bacteroides clarus 0.96 | Bacteroides dorei 0.972 | Bacteroides stercoris 0.982 | [1] 0.965 | Bacteroides uniformis 0.975 | [2] 0.978 | Clostridium difficile 0.99 | Collinsella aerofaciens 1 | Coprococcus comes 1 | Escherichia coli ED1a 0.988 | Escherichia coli IAI1 0.972 | Eubacterium rectale 0.798 | [3] 1.02 | Lactobacillus gasseri 1.02 | Lactobacillus paracasei 0.987 | Odoribacter splanchnicus 0.98 | [4] 1.03 | Parabacteroides merdae 0.998

CCC([O-])=C1C(=O)CC(C(=O)[O-])CC1=O.[Ca+2] (stereo not given)
inactive: Akkermansia muciniphila 0.965 | Bacteroides caccae 1 | Bacteroides clarus 0.998 | Bacteroides dorei 0.996 | Bacteroides stercoris 1.1 | [1] 0.958 | Bacteroides uniformis 1.01 | [2] 1.03 | Clostridium difficile 1 | Collinsella aerofaciens 0.995 | Coprococcus comes 0.957 | Escherichia coli ED1a 1 | Escherichia coli IAI1 0.972 | Eubacterium rectale 1.13 | [3] 1.11 | Lactobacillus gasseri 1.06 | Lactobacillus paracasei 0.91 | Odoribacter splanchnicus 0.976 | [4] 0.993 | Parabacteroides merdae 0.996

Br[C@@H]1CC[C@@H](Br)[C@@H](Br)CC[C@H](Br)[C@H](Br)CC[C@H]1Br
inactive: Akkermansia muciniphila 1.04 | Bacteroides caccae 0.941 | Bacteroides clarus 1 | Bacteroides dorei 0.985 | Bacteroides stercoris 1 | [1] 0.978 | Bacteroides uniformis 0.977 | [2] 0.979 | Clostridium difficile 1 | Collinsella aerofaciens 0.815 | Coprococcus comes 0.975 | Escherichia coli ED1a 0.944 | Escherichia coli IAI1 0.968 | Eubacterium rectale 1.08 | [3] 1.03 | Lactobacillus gasseri 0.91 | Lactobacillus paracasei 0.872 | Odoribacter splanchnicus 0.992 | [4] 0.825 | Parabacteroides merdae 1

CCCOC(=O)c1ccc(C(=O)OCCC)nc1
inactive: Akkermansia muciniphila 1.06 | Bacteroides caccae 1.01 | Bacteroides clarus 0.99 | Bacteroides dorei 1.04 | Bacteroides stercoris 0.94 | [1] 1.02 | Bacteroides uniformis 0.99 | [2] 1.05 | Clostridium difficile 0.99 | Collinsella aerofaciens 0.967 | Coprococcus comes 1.05 | Escherichia coli ED1a 1 | Escherichia coli IAI1 1 | Eubacterium rectale 1.03 | [3] 0.944 | Lactobacillus gasseri 0.966 | Lactobacillus paracasei 0.861 | Odoribacter splanchnicus 1.07 | [4] 1 | Parabacteroides merdae 0.986

CCCN(CCC)C(=O)SCC
inactive: Akkermansia muciniphila 0.884 | Bacteroides caccae 1.02 | Bacteroides clarus 0.97 | Bacteroides dorei 1.01 | Bacteroides stercoris 0.942 | [1] 0.998 | Bacteroides uniformis 0.959 | [2] 0.97 | Clostridium difficile 1.03 | Collinsella aerofaciens 0.992 | Coprococcus comes 0.969 | Escherichia coli ED1a 0.967 | Escherichia coli IAI1 1.01 | Eubacterium rectale 0.944 | [3] 0.893 | Lactobacillus gasseri 1.03 | Lactobacillus paracasei 1.02 | Odoribacter splanchnicus 1 | [4] 1.03 | Parabacteroides merdae 0.984

NC(=O)C1CO1 (stereo not given)
inactive: Bacteroides caccae 0.982 | Bacteroides clarus 0.971 | Bacteroides dorei 0.864 | [1] 0.972 | Bacteroides uniformis 0.912 | [2] 0.929 | Clostridium difficile 1.01 | Collinsella aerofaciens 0.933 | Coprococcus comes 0.93 | Escherichia coli ED1a 0.957 | Escherichia coli IAI1 0.946 | Eubacterium rectale 0.989 | [3] 0.923 | Lactobacillus gasseri 0.995 | Lactobacillus paracasei 1.02 | Odoribacter splanchnicus 0.949 | [4] 0.895 | Parabacteroides merdae 0.946
active: Akkermansia muciniphila 0.657 | Bacteroides stercoris 0.586

COCCN(C(=O)CO)c1c(C)cccc1C(=O)O
inactive: Akkermansia muciniphila 1.23 | Bacteroides caccae 0.963 | Bacteroides clarus 1 | Bacteroides dorei 0.964 | Bacteroides stercoris 1.03 | [1] 1.01 | Bacteroides uniformis 0.961 | [2] 1.06 | Clostridium difficile 0.94 | Collinsella aerofaciens 0.936 | Coprococcus comes 0.972 | Escherichia coli ED1a 0.976 | Escherichia coli IAI1 0.956 | Eubacterium rectale 1.09 | [3] 0.968 | Lactobacillus gasseri 0.811 | Lactobacillus paracasei 0.996 | Odoribacter splanchnicus 1 | [4] 0.904 | Parabacteroides merdae 0.986

CCSC(=O)COc1ccc(Cl)cc1C
active: [1] 0.751
inactive: Akkermansia muciniphila 0.952 | Bacteroides caccae 0.977 | Bacteroides clarus 0.982 | Bacteroides dorei 0.905 | Bacteroides stercoris 0.997 | Bacteroides uniformis 1.03 | [2] 1.04 | Clostridium difficile 1.04 | Collinsella aerofaciens 0.966 | Coprococcus comes 0.981 | Escherichia coli ED1a 0.973 | Escherichia coli IAI1 0.986 | Eubacterium rectale 1.03 | [3] 1 | Lactobacillus gasseri 0.874 | Lactobacillus paracasei 1.08 | Odoribacter splanchnicus 0.901 | [4] 1.05 | Parabacteroides merdae 0.992

FC(F)(F)C(=NOCC1OCCO1)c1ccc(Cl)cc1
inactive: Akkermansia muciniphila 1.16 | Bacteroides caccae 0.948 | Bacteroides clarus 1.05 | Bacteroides dorei 0.969 | Bacteroides stercoris 1.34 | [1] 0.991 | Bacteroides uniformis 0.941 | [2] 0.988 | Clostridium difficile 0.904 | Collinsella aerofaciens 0.976 | Coprococcus comes 1.02 | Escherichia coli ED1a 1.01 | Escherichia coli IAI1 1.04 | Eubacterium rectale 1.06 | [3] 1.08 | Lactobacillus gasseri 1.01 | Lactobacillus paracasei 1.07 | Odoribacter splanchnicus 1.04 | [4] 1 | Parabacteroides merdae 1.03

CNc1nc(NC(C)C)nc(SC)n1
inactive: Akkermansia muciniphila 0.806 | Bacteroides caccae 1.04 | Bacteroides clarus 0.972 | Bacteroides dorei 0.989 | Bacteroides stercoris 0.913 | [1] 1.01 | Bacteroides uniformis 0.957 | [2] 0.862 | Clostridium difficile 1.01 | Collinsella aerofaciens 0.986 | Coprococcus comes 0.962 | Escherichia coli ED1a 1 | Escherichia coli IAI1 0.988 | Eubacterium rectale 0.879 | [3] 0.922 | Lactobacillus gasseri 1.18 | Lactobacillus paracasei 1.05 | Odoribacter splanchnicus 0.984 | [4] 0.985 | Parabacteroides merdae 0.993

C[C@@]1(c2ccccc2)NC(=O)N(Nc2ccccc2)C1=O
inactive: Akkermansia muciniphila 0.931 | Bacteroides caccae 1.04 | Bacteroides clarus 0.973 | Bacteroides dorei 1 | Bacteroides stercoris 0.965 | [1] 0.992 | Bacteroides uniformis 1.01 | [2] 0.96 | Clostridium difficile 1 | Collinsella aerofaciens 1.02 | Coprococcus comes 1.03 | Escherichia coli ED1a 1.02 | Escherichia coli IAI1 1.01 | Eubacterium rectale 0.948 | [3] 1 | Lactobacillus gasseri 1.05 | Lactobacillus paracasei 0.955 | Odoribacter splanchnicus 0.993 | [4] 1.02 | Parabacteroides merdae 0.996

CCc1cccc(C)c1NC(C)C(=O)O (racemic)
inactive: Akkermansia muciniphila 1.21 | Bacteroides caccae 1.01 | Bacteroides clarus 0.98 | Bacteroides dorei 0.931 | Bacteroides stercoris 0.965 | [1] 1.03 | Bacteroides uniformis 0.996 | [2] 1.04 | Clostridium difficile 1.03 | Collinsella aerofaciens 0.985 | Coprococcus comes 1.04 | Escherichia coli ED1a 0.986 | Escherichia coli IAI1 0.977 | Eubacterium rectale 1.19 | [3] 1.04 | Lactobacillus gasseri 0.97 | Lactobacillus paracasei 0.968 | Odoribacter splanchnicus 0.999 | [4] 0.978 | Parabacteroides merdae 1
